The supplement of paper PMC6555819

Key:
Test in all cases: PBM binding z-score (relative to random genomic background probes); higher = stronger binding; sequences stand for … in GC…GCGATTGACAGCGTAGAATGAAGG
[1] = test system: FXR:RXRa (NR concentration 270 nM, RXRa partner concentration 90 nM)
Summary of the method: (§1)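 Ligand-free nuclear receptor dimers were applied to custom Agilent 4×180K protein-binding microarrays whose double-stranded probes carried direct-repeat seeds, single-nucleotide variants, half-site ablations and random human genomic background sequences in 34-nt variable regions. Incubation lasted 1 h. Binding z-scores were computed against the random background probes from regression-normalized fluorescence.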

[2] = test system: LXRa:RXRa (NR concentration 270 nM, RXRa partner concentration 90 nM)
Summary of the method: as §1

[3] = test system: LXRa homodimer (NR concentration 270 nM)
Summary of the method: as §1

[4] = test system: LXRb:RXRa (NR concentration 270 nM, RXRa partner concentration 90 nM)
Summary of the method: as §1

[5] = test system: LXRb homodimer (NR concentration 270 nM)
Summary of the method: as §1

[6] = test system: PPARa:RXRa (NR concentration 270 nM, RXRa partner concentration 90 nM)
Summary of the method: as §1

[7] = test system: PPARg:RXRa (NR concentration 180 nM, RXRa partner concentration 90 nM)
Summary of the method: as §1

[8] = test system: PPARg:RXRa 270nM:90nM, anti-RXR (NR concentration 270 nM, RXRa partner concentration 90 nM)
Summary of the method: as §1

[9] = test system: PPARg:RXRa 30nM:10nM, anti-RXR (NR concentration 30 nM, RXRa partner concentration 10 nM)
Summary of the method: as §1

[10] = test system: PPARg:RXRa 90nM:30nM, anti-RXR (NR concentration 90 nM, RXRa partner concentration 30 nM)
Summary of the method: as §1

Sequence | PBM binding z-score [1] | PBM binding z-score [2] | PBM binding z-score [3] | PBM binding z-score [4] | PBM binding z-score [5] | PBM binding z-score [6] | PBM binding z-score [7] | PBM binding z-score [8] | PBM binding z-score [9] | PBM binding z-score [10]
TCTTGTAGATCAGCAGGTTTAGAAAGCTGGCCAA | -0.241 | -0.13 | -0.52 | 0.0239 | -0.59 | 0.117 | -0.901 | 0.915 | 2.13 | 1.23
ACTATTAGTTGAGACGAGGGCAACCGATAGGTTG | 0.538 | 0.128 | 0.022 | 0.22 | 0.0471 | 0.636 | 0.774 | 0.555 | 0.376 | 0.316
CAAACTAGGTCACCGGAAGGTCAAAGGCCGCATG | 6.24 | 5.81 | 4.23 | 5.17 | 1.01 | 6.34 | 9.9 | 7.75 | 6.27 | 7.97
CACACTAGGTCACGAAAGGTCAAAGTCGAATGAC | 7.55 | 8.25 | 9.12 | 7.76 | 3.53 | 6.67 | 9.73 | 8.2 | 6.53 | 8.24
TCTGCTAGGTCACTTGGTCAGCTAACGAGCTGCC | 2.56 | 2.03 | -0.292 | 1.38 | 0.874 | 2.97 | 2.53 | 3.31 | 1.62 | 2.28
CCTAGTTGGTCAGGAGGTCAAACACCGGATATGA | 4.57 | 4.4 | 3.59 | 4.03 | 1.06 | 4.55 | 3.32 | 3.96 | 1.67 | 3.26
TCTGCTAGGTCAGTTGGTCAGCGAACGAGCTGCC | 1.05 | 0.587 | -0.495 | 0.166 | 0.433 | 1.57 | 0.47 | 1.87 | 1.06 | 1.38
CTCGAAAGGTCGTGCCCAGGTGAGTATACCAAAC | 5.26 | 3.99 | 0.422 | 3.22 | 0.542 | 4.81 | 2.54 | 3.88 | 1.14 | 2.23
ATACCTAGGTGATCGTGAGGTCGTTGATACTAAC | 1.53 | 1.12 | 0.563 | 1.35 | 0.0825 | 1.55 | 0.632 | 0.766 | 0.387 | 0.954
TGAATGAGGTTAAAGATCAGGGGACGTGGCGTCG | 3.07 | 2.68 | -0.153 | 1.66 | 1.09 | 4.35 | 5.2 | 6.37 | 5.28 | 6.61
CGAACTAGGTCACAACAGGACAGTGAAGGATGAT | 3.29 | 4.76 | 0.422 | 2.17 | 0.119 | 4.65 | 7.81 | 6.57 | 3.9 | 6.22
GCTCGGAGGACAAGGTCAGAGTTTTGTCCGTAGA | 1.98 | 1.71 | -0.00501 | 1.56 | -0.35 | 2.42 | 0.985 | 1.89 | -0.291 | 0.859
CATCCAAGGTCAATGCTAGGTCAGTGAAAGCATT | 6.67 | 5.98 | 4.36 | 4.42 | 1.77 | 5.06 | 4.32 | 4.66 | 1.44 | 3.53
AGAATGAGGTTACCAAGGATCAGGGAAACGCTTG | 1.77 | 4.49 | -0.144 | 2.06 | -0.102 | 3.69 | 2.58 | 2.47 | 1.09 | 1.97
CCTACTGGGCCAATGGTCATTGATTCCAATGCTC | -0.623 | -0.68 | -0.691 | -0.531 | -0.674 | 1.86 | 4.15 | 5.51 | 3.81 | 6.38
CCTACTGGGCCAAAGGTTATTGATTCCAATGCTC | 0.648 | 1.32 | 0.345 | 1.76 | -0.363 | 5.33 | 10.4 | 9.22 | 8.72 | 10.5
GCGACTGGGGCATCAGCCGGTTACCATAACTTAA | -0.764 | -0.553 | -0.599 | -0.35 | -1.65 | 0.18 | 0.552 | 0.636 | -0.73 | -0.0776
GGAACGAGGGCATTCGAGTTAATAGCATGGCGAT | 1.38 | 1.05 | -0.476 | 0.179 | -0.759 | 1.58 | 1.18 | 0.939 | 0.26 | 1.09
CAAACTGGGTCACGAAAGGTCAAAGTCGAATGAC | 7.32 | 8.03 | 6.63 | 7.01 | 2.08 | 6.6 | 10.5 | 8.52 | 6.44 | 8.43
TCTAGTTGGTCATAGGTCACACACTCGAAATGCG | 3.07 | 3.34 | 1.99 | 3.31 | 1.25 | 4.96 | 8.97 | 8.03 | 8.3 | 8.57
CCTACTGGGACACGAAAGGTCATTGATTCAGTGA | 3.84 | 4.83 | 5.13 | 4.17 | 0.785 | 4.65 | 4.68 | 4.72 | 2.24 | 4.34
CCAGACATGTGAAAGGTAACTCAGTCTGGTACGC | -0.293 | -0.0217 | 0.0919 | 0.07 | 0.186 | 1.02 | 1.63 | 2.44 | 0.62 | 2.1
TGAATGAGTTTATAAGATCAGGGAACGTTGCAAA | -0.262 | -0.382 | -0.288 | -0.209 | -0.337 | 0.00137 | 0.119 | 0.389 | 0.73 | 0.5
GTACCAAGGTGAATAGGTGGTTGATGAGTAGGCG | 0.118 | 0.242 | -0.513 | -0.25 | -0.203 | 0.864 | 0.851 | 0.683 | 0.0319 | 0.389

Sequence | PBM binding z-score [1] | PBM binding z-score [2] | PBM binding z-score [3] | PBM binding z-score [4] | PBM binding z-score [5] | PBM binding z-score [6] | PBM binding z-score [7] | PBM binding z-score [8] | PBM binding z-score [9] | PBM binding z-score [10]
CGTCCAAGTTCATAGGAGGTCAGTGAAGACAGAT | 5.25 | 6.43 | 3.8 | 4.3 | 0.586 | 3.83 | 1.6 | 2.43 | 0.744 | 1.47
CCGACTGGGGCAGAAAGGTTACCATGCCATCCGG | 0.204 | 0.517 | -0.401 | 0.479 | -1.31 | 2.23 | 1.6 | 2.65 | 0.457 | 1.82
CCTGCTAGGTCATGGTCAACTAATCTACAGTATG | 3.72 | 2.85 | 0.245 | 1.98 | -0.184 | 3.72 | 2.81 | 3.17 | 0.82 | 1.92
TCTATTAGTTGAAGGGCAACCAACGAGTCCGTTT | 0.452 | 0.763 | 0.54 | 0.694 | 0.122 | 0.554 | -0.00575 | 1.94 | 3.75 | 2.69
TAGCCTAGGTCAATGGGCCAGTATAGTACGCATC | 3.09 | 2.16 | -0.016 | 1.51 | -0.146 | 3.27 | 2.95 | 2.83 | 0.834 | 1.67
CAAACTAGGACACGAAAGGTCAAAGTCGAATGAC | 5.33 | 5.73 | 6.38 | 5.43 | 1.98 | 5.8 | 6.54 | 6.27 | 3.92 | 5.63
ATATGTAGGTTATCGTGTCATTCAGTTTGCGCAT | 0.97 | 1.3 | 0.641 | 1.5 | 0.855 | 3.55 | 5.76 | 5.11 | 2.48 | 4.38
TCGTATAGGTAAAGGTGAAAGTCGAACGATATGA | 1.05 | 1.45 | 0.11 | 1.11 | -0.167 | 2.87 | 2.34 | 3.99 | 3.45 | 3.86
CCTTACGGGTCAAGGTTATAACACGGGTGGTACG | 5.53 | 3.71 | 0.233 | 3.44 | 0.254 | 5.22 | 4.63 | 4.8 | 2.22 | 3.94
CTCGAAAGGCCGTGCTCAGGTGAGTATACCAAAC | -0.251 | -0.522 | -0.406 | -0.298 | -0.835 | -0.342 | -0.381 | -0.723 | -0.648 | -0.958
AGAATGAGGTTATACGAAGATCAGGGAAGAAAGT | 2.26 | 1.67 | -0.199 | 1.54 | -0.139 | 3.25 | 1.68 | 1.8 | 0.749 | 1.51
CCTTACGGGTCACGAGGCTATAGCACGACGAGCG | 6.52 | 3.97 | 0.0117 | 3.26 | -0.222 | 5.83 | 6.52 | 5.91 | 2.64 | 4.4
TCTTGTAGATCAAGAAGGTTAAGAAAGCCTGAGT | 0.542 | 0.704 | -0.24 | 0.833 | -0.584 | 1.44 | -0.11 | 1.65 | 2.96 | 2.31
CGTCCAAGGTCAGAGAGCTCAGTGAATGCCGAGT | 4.73 | 2.83 | -0.139 | 1.84 | -0.554 | 3.92 | 1.95 | 2.52 | 0.0748 | 1.43
AGTCAAAGCTCATCTAGGTAACGTAAGATATGCT | -0.387 | -0.578 | -0.275 | -0.318 | -0.689 | 0.0609 | 0.604 | 0.302 | -0.0105 | 0.0855
CGAACGAGGGCATGAGTAGATAGCAAATGCCGAT | 0.0959 | 0.081 | -0.748 | -0.189 | -1.08 | 0.99 | 1.4 | 0.988 | 0.168 | 0.198
ACAGACAGGTCATGAAGGTAACTCAGGCTATCAT | 5.65 | 4.39 | 0.927 | 3.31 | 0.862 | 4.77 | 3.76 | 3.6 | 1.23 | 2.19
CCGACTGGGGCAAAGGTTACCAAACTCAGTACGA | 1.54 | 1.78 | 0.0328 | 2.27 | -1.29 | 5.64 | 10.5 | 9.36 | 9.35 | 10.6
CAGACTAGGTCAAGGTCAAAGTCGGTTTGTGCCA | 6.13 | 5.42 | 3.5 | 4.36 | 0.864 | 5.62 | 7.72 | 7.03 | 5.17 | 6.78
CCTATTAGTTGACCGTAAGGGCAACCGAAGCTCG | 1.88 | 0.908 | 0.863 | 0.769 | 0.64 | 0.834 | 0.00382 | 0.48 | -0.271 | -0.155
CCTGCTAGGTCAATGGTCAACTAAAGCAGCTCGC | 3.09 | 2.16 | -0.236 | 1.83 | -0.0517 | 3.42 | 5.68 | 5.74 | 4.25 | 5.51
TAGCCTAGGTCATTCGGGGGCCAGTATAGAAAGC | 5.41 | 4.7 | 1.38 | 5.3 | 9.24 | 4.26 | 3.69 | 4.12 | 1.38 | 3.17
TCTAGTTGGTCACGGAGGTCGCACACGACGGGTA | 0.941 | 1.09 | -0.0222 | 1.04 | 0.0566 | 2.04 | 1.61 | 2.28 | 2.83 | 2.43
AATGCAGGGTCATCGTAGGCCAGAGTACGCACAG | 7.22 | 6.03 | 1.22 | 4.54 | -0.0477 | 5.97 | 6.45 | 5.75 | 2.6 | 4.62
